TsaE inh – YjeE (TsaE) inhibition, E. coli | P0AF67 | purified YjeE enzyme, qHTS inhibition assay | Potency, µM | hit rate 0.05% among 71,000 | AID 605
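Purified YjeE (10 uM) with BODIPY Texas Red-labeled ADP probe (2 uM); compounds pin-transferred, 15 min at room temperature. Binding inhibition read as decreased fluorescence polarization; ADP titration as control.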
Hsp90 Hop PPI – changes Hsp90-Hop TPR2A binding signal, up or down | Potency, µM (highest dose often 57 µM), inactives show at the highest dose activity change, negative = inhibition | AID 595 | hit rate 0.44% among 71,000 | AlphaScreen TPR2A-His6 binding biotin-Hsp90 C-terminal peptide; active = well fitted curve in either direction with a large enough effect; inconclusive = small, poorly fitted or top-dose-only effect, or another doubt; also: potency is read from the fitted curve at half-maximal effect; % is scaled to controls: 0 for no effect and ±100 for the full control effect
USP2a inh – blocks human ubiquitin-specific protease USP2a. USP2a enzymatic assay, qHTS inhibition. Potency, µM (series often up to 38.3 µM), for inactives: at the highest dose activity change, negative = inhibition, most hits filed as inhibitors. hit rate 0.1% among 60,000. AID 927; also: potency is read from the fitted curve at half-maximal effect; nearly all actives have a fitted effect of over 60% in size
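Coupled readout: USP2-cleaved Ub-PLA2 (20nM final) turns over NBD C6-HPC (20uM final), Ex 460nm/Em 535nm after 2.5 h, time-zero read flagging artifacts. Enzyme (20nM final, pH 8.0 Tris) given 30 min RT with compound first; NEM defines full inhibition.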
BRCT inh red – disrupts BRCA1 BRCT binding to phosphoprotein, red fluorophore readout | BRCT-phosphopeptide binding, red fluorescence polarization | AID 892 | hit rate 0.03% among 75,000 | Potency, µM (highest dose often 76.9 µM), for the others: top-dose activity change, negative = inhibition, most hits filed as inhibitors | P38398; also: % is scaled to controls: 0 for no effect and ±100 for the full control effect
Target sequence (P38398 whole entry, looked up): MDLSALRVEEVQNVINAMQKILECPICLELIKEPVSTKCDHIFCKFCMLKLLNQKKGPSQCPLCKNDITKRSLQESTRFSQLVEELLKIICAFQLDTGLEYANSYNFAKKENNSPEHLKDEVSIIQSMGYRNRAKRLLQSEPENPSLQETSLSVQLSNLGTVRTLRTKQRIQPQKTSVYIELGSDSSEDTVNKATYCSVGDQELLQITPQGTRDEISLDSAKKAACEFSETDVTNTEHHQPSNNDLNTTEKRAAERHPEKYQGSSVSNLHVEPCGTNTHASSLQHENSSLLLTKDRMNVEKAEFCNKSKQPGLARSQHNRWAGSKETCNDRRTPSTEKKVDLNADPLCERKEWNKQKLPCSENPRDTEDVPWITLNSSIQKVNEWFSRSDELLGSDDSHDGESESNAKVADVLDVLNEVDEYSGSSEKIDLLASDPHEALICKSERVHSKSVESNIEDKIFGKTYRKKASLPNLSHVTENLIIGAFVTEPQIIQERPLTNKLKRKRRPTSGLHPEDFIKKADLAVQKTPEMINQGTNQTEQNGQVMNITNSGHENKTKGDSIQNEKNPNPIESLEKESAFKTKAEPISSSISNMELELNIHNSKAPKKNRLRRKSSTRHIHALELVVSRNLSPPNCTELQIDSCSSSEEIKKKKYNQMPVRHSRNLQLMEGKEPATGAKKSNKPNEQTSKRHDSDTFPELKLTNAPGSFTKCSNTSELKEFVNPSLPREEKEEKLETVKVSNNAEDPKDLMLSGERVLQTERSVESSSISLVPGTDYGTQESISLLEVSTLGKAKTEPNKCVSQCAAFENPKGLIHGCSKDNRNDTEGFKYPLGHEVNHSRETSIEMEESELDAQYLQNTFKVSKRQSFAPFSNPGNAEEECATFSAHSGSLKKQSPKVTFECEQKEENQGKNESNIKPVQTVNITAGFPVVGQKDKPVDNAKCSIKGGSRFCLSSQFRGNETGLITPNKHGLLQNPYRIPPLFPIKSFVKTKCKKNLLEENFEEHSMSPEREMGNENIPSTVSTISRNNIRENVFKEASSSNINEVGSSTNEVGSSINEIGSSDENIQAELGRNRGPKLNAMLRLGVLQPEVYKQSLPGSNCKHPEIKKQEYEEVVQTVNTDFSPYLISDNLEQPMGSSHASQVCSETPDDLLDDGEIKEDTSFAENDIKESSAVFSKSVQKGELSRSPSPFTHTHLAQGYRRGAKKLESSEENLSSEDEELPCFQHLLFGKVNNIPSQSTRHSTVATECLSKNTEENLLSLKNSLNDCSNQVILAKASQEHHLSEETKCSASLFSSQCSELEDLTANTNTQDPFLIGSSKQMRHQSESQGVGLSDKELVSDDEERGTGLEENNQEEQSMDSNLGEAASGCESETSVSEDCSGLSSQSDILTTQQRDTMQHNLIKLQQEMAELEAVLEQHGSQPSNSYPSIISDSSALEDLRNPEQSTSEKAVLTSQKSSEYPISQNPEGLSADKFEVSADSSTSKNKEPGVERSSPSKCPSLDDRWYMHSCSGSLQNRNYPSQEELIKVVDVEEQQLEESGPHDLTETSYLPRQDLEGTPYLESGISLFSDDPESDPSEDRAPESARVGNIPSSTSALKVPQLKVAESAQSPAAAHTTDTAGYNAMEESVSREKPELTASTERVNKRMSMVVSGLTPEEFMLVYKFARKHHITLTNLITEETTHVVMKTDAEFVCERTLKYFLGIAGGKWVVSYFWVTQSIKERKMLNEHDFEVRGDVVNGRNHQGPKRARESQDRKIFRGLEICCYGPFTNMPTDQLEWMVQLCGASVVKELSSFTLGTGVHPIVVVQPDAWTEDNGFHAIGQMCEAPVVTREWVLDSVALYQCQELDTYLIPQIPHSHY
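Rhodamine-labelled pBACH1 10-mer (100 nM) bound to BRCT domain (100 nM) at pH 7.3; compounds incubated 12 min room temperature, polarization read. Free peptide defines full inhibition; unlabelled decapeptide titrated as control.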
BRCT PPI green – inhibitors of human BRCA1 BRCT-phosphoprotein interaction (green fluorophore) | P38398 | BRCA1 BRCT-phosphopeptide binding, green fluorescence polarization | Potency, µM (series often up to 76.9 µM), without a hit: at the highest dose activity change, negative = inhibition, usual class: inhibitors | hit rate 0.05% among 75,000 | AID 875;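 also: potency is read from the fitted curve at half-maximal effect; plate controls were peptide without protein for full effect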
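Compounds were incubated for 12 min at room temperature with a complex of 100 nM fluorescein-tagged pBACH1 decapeptide and 250 nM His-tagged BRCT protein. Buffer was phosphate pH 7.3 with EDTA, DTT and Tween 20. Disruption of binding lowers the polarization signal.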
* = called active by the depositor; i = inactive; ? = inconclusive; nt = not tested or not shown; ! = not confirmed by another sample; [ ] = dose if it differs, or a comment. A selection: hits, their analogues and other compounds. The true share with any hit is near 0.46%. Unless noted, calls follow the shape of the dose curve; as a rule, active = well fitted curve in the direction sought with a large enough effect; inconclusive = small, poorly fitted or top-dose-only effect, or another doubt; inactive = no such curve, though single readings can be large; an effect the other way counts as inactive or inconclusive.

SMILES | TsaE inh | Hsp90 Hop PPI | USP2a inh | BRCT inh red | BRCT PPI green
FC(F)(F)c1cc(-c2ccccc2)nc(NCC2CCCO2)n1 (stereo unspecified) | i | 32µM* | -12% | -1% | -3%
COc1cccc2c1C(=O)c1c(O)c3c(c(O)c1C2=O)C[C@](O)(C(=O)CO)C[C@@H]3O[C@H]1C[C@H](N)[C@@H](O)[C@H](C)O1 | i | -3%[11 µM] | nt | nt | nt
C=CCn1c(=O)c(C(=O)NCCNCC)c(O)c2ccccc21 | i | -7% | 13µM* | 0% | 3%
C=CC1=C(C)C2=NC1=CC1=NC(=CC3=NC(=CC4=NC(=C2)C(C)=C4CCC(=O)O)C(CCC(=O)O)=C3C)C(C=C)=C1C.[Zn] | 79µM* | 5µM* | nt | 32µM* | ?
CC(C)OC(=O)c1c(NC(=O)c2cccs2)sc2c1CCCC2 | i | 25µM* | -3% | 0% | 1%
C[C@@H]1C[C@@H]2[C@H]3CCC4=CC(=O)C=C[C@]4(C)[C@]3(Cl)[C@@H](O)C[C@@]2(C)[C@@]1(O)C(=O)CO | i | -12% | 8% | -1% | -1%
CCOC(=O)c1c(C)oc2c1c(C(c1cccnc1)N1CCN(C)CC1)c(O)c1ccccc12 (stereo unspecified) | i | -3% | 23% | 0% | -1%
O=C1C=CC2=C3c4cc(O)c(O)cc4CC3(O)COC2=C1O (stereo unspecified) | nt | nt | 10µM* | -19% | -24%
Cc1cc(O)c2c(c1)C(=O)c1cc(O)cc(O)c1C2=O | i | 5µM*! | 3% | -2% | 3%
CCN(CC)c1ccc2c(c1)CCCN2 | i | 16µM* | 12% | 1% | -4%
CN1CCN(C(=O)c2ccc(-n3c(=O)c(=O)[nH]c4ccccc43)cc2)CC1 | nt | nt | nt | -5% | -4%
CC(C)(C(=O)O)c1ccc([C@@H](O)CCCN2CCC(C(O)(c3ccccc3)c3ccccc3)CC2)cc1 | i | -2% | 9% | 2% | -2%
CC#C[C@@]1(O)CC[C@@H]2[C@@H]3CCC4=CC(=O)CCC4=C3[C@@H](c3ccc(N(C)C)cc3)C[C@]21C | i | ? | nt | nt | nt
C=C1CC[C@@H]2[C@](C)(CC[C@@H](O)[C@]2(C)CO)[C@@H]1C/C=C1/C(=O)OC[C@H]1O | i | ? | nt | nt | nt
COc1cc2nc(N3CC=[N+](C(=O)c4ccco4)CC3)nc(N)c2cc1OC | i | -9% | 1% | 1% | -2%
Brc1ccc(-c2nn3c(-c4ccncc4)nnc3s2)o1 | i | -3% | 3% | -2% | 0%
CCSc1nnc(NC(=O)c2ccccn2)s1 | i | 7.9µM* | 8% | 0% | 0%
Cc1cc(C)n(-c2nc(Nc3ccccc3)nc(-n3nc(C)cc3C)n2)n1 | i | 0% | 13µM* | 1% | -1%
Oc1c(C(Nc2nc3ccccc3s2)c2ccco2)ccc2cccnc12 (stereo unspecified) | i | ? | 26% | 1% | -2%
O=C(O)C1CC(=O)N(CCC23CC4CC(CC(C4)C2)C3)C(=Nc2ccccc2)S1 (stereo unspecified) | nt | nt | nt | 0% | -1%
O=C(Nc1nc(-c2ccccn2)cs1)c1ccc(Cl)s1 | i | 7.9µM* | nt | 7% | -2%
Cc1conc1NC(c1cccs1)c1ccc2cccnc2c1O (stereo unspecified) | i | 25µM* | 46% | 0% | 2%
CCCc1ccc(Oc2cn[nH]c2-c2ccc(O)cc2O)cc1 | i | -18%[11 µM] | 4µM* | -2% | -9%
O=c1[nH]n(-c2cccc3cccnc23)c(=O)c2ccccc12 | i | -4% | 0% | -1% | 0%
COc1cc(OC)cc([C@H](CNc2ncnc3c2ncn3[C@@H]2O[C@@H](CO)[C@H](O)[C@@H]2O)c2ccccc2C)c1 | i | -16% | nt | nt | nt
SMILES | TsaE inh | Hsp90 Hop PPI | USP2a inh | BRCT inh red | BRCT PPI green
Oc1ccc(Cl)cc1Cc1cc(Cl)cc(Cc2cc(Cl)ccc2O)c1O | i | -4%[11 µM] | nt | 1%[15.4 µM] | 0%[15.4 µM]
CN1CCN(C(c2cccnc2)c2ccc3cccnc3c2O)CC1 (stereo unspecified) | i | 3.2µM* | 5% | 1% | 0%
NC([N-]/N=C/c1ccccn1)=[S]=[Fe].O=S(=O)(O)O | i | 1.3µM* | nt | -1%[15.4 µM] | -1%[15.4 µM]
CC(C)C(=O)NC(c1ccco1)c1ccc2cccnc2c1O (stereo unspecified) | i | 10µM* | 14% | 0% | -3%
CCCCCCCCCCCCCCCCOC[C@@H](COCC(F)(F)F)OP(=O)(O)OCO | i | -3% | nt | nt | nt
O=C(NCC1CCCO1)c1sc(=S)n2c1[nH]c(=O)c1ccc(C(=O)N3CCCCC3)cc12 (stereo unspecified) | i | -11% | 2µM* | -18% | -6%
O=C1c2c(O)ccc(O)c2C(=O)c2c(NCCNCCO)ccc(NCCNCCO)c21 | 79µM*! | 16µM*! | 31% | -5% | -2%[3.08 µM]
O=C(NCCCCN1CCCC1)c1ccc(-n2c(=O)c(=O)[nH]c3ccccc32)cc1 | nt | nt | nt | -2% | -1%
O=C1c2ccccc2C(=O)c2c(O)c(O)cc(O)c21 | nt | nt | -84% | 40µM* | -21%
Cc1ccccc1/C=C\C1=NCCN1 | i | -12% | -9% | 1% | -2%
CCSc1nnc(NC(=O)c2cnccn2)s1 | i | -11% | nt | -2% | -1%
Cc1cc(C)n(-c2nncc(-c3ccccc3)n2)n1 | i | -27% | 0% | 1% | -5%
c1ccc(-c2cccc(-c3ccccn3)n2)nc1 | i | 3.2µM* | 2% | 1% | -1%
CCOC(=O)C1CCN(c2c(NCc3ccc(C(=O)O)cc3)c(=O)c2=O)CC1 | i | -2% | nt | -1% | -1%
O=[N+]([O-])c1ccc2c(N=Nc3ccc4ccccc4c3O)c(O)cc(S(=O)(=O)O)c2c1 | 7.9µM* | ? | nt | -3%[15.4 µM] | -2%[15.4 µM]
Nc1ccccc1SCC(=O)N1CCc2ccccc21 | i | -1% | 8% | 2% | -3%
CCN(CC)C(=O)c1sc2nc(-c3ccncc3)[nH]c(=O)c2c1C | i | 0% | -2% | 0% | -1%
Nc1ncnc2c1ncn2[C@@H]1O[C@@H](CO)[C@H](O)[C@@H]1O | i | -7% | -3% | -1% | 1%
CC(C)(C)c1ccc(-c2nnc3sc(-c4ccccn4)nn23)cc1 | i | 2µM* | nt | 0% | 0%
C[C@@H]1c2cccc(O)c2C(O)=C2C(=O)[C@@]3(O)C(O)=C(C(N)=O)C(=O)[C@@H](N(C)C)[C@@H]3[C@@H](O)[C@@H]21 | i | ? | 16µM* | -1%[34.4 µM] | -1%[34.4 µM]
COc1cccc2c1C(=O)c1c(O)c3c(c(O)c1C2=O)C[C@@](O)(C(C)=O)C[C@@H]3O[C@H]1C[C@H](N)[C@H](O)[C@H](C)O1 | i | ? | nt | 16µM* | 9%
c1coc(-c2nc(-c3ccco3)c(-c3ccco3)nc2-c2ccco2)c1 | i | ? | ? | ? | 13µM*

From PubChem BioAssay
